# In the supplement of paper PMC9135407:
# Where “and” joins values, the source holds several entries; their conditions need not be identical. Equal entries are not always repeated. Structures can show the parent of a compound that is named as a salt. Among all 5,800 compounds or so, about 620 (11%) showed activity. Only a selection was taken, and actives are over-represented in it overall. A number with no mark means an inactive call.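 How the source made its calls: active = score above a cut-off or among the top three wells of a plate; in these data no inactive exceeds 0.85.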
# System: primary human hepatic stellate cells (donor 1)
# Test: scaled lipid accumulation score (0 = DMSO-like, 1 = nortriptyline-like); higher = stronger HSC inactivation (lipid re-accumulation), active = hit call of the paper
# Settings: 48 h
# [1] = library stock concentration: 1 mM
# [2] = library stock concentration: 3.33 mM
# [3] = library stock concentration: 10 mM
# [4] = library stock concentration: 6.2 mM
# [5] = library stock concentration: 5.1 mM
# [6] = library stock concentration: 13.5 mM
smiles,measurement,setting,value
CCCCC/C=C\C/C=C\C/C=C\C/C=C\CCCC(=O)S[C@H](COCCCCCCCCCCCCCCCC)COP(=O)([O-])OCC[N+](C)(C)C [Arachidonoyl thio-PC],scaled lipid accumulation score,[1],≤ 0
CC(C=CC(=O)NO)=CC(C)C(=O)c1ccc(N(C)C)cc1 (centres undefined) [Trichostatin A (TSA)],scaled lipid accumulation score,[2],0.515
same,scaled lipid accumulation score,[3],0.663
CC(/C=C/C(=O)NO)=C\[C@@H](C)C(=O)c1ccc(N(C)C)cc1 [Trichostatin-A],scaled lipid accumulation score,library stock concentration: 16.5 mM,0.589
CC(/C=C/C(=O)NO)=C\[C@@H](C)C(=O)c1ccc(N(C)C)cc1 [Trichostatin A],scaled lipid accumulation score,[1],0.793 (active)
CCCSc1nc(N[C@@H]2C[C@H]2c2ccc(F)c(F)c2)c2nnn([C@@H]3C[C@H](OCCO)[C@@H](O)[C@H]3O)c2n1 [Ticagrelor],scaled lipid accumulation score,[2],≤ 0
same,scaled lipid accumulation score,[3],0.193
CSc1nc(N)c2ncn([C@@H]3O[C@H](COP(=O)(O)OP(=O)(O)O)[C@H](O)C3O)c2n1 (some centres undefined),scaled lipid accumulation score,[3],0.082
CO/N=C1\C[C@]2(C[C@@H]3C[C@@H](C/C=C(\C)C[C@@H](C)/C=C/C=C4\CO[C@@H]5[C@H](O)C(C)=C[C@@H](C(=O)O3)[C@]45O)O2)O[C@H](/C(C)=C/C(C)C)[C@H]1C,scaled lipid accumulation score,[3],≤ 0
"OC[C@H]1O[C@@H](n2cnc3c(N[C@H]4CCC[C@@H]4O)ncnc32)[C@@H](O)C1O (stereo partly drawn) [Adenosine, N-(2-hydroxycyclopentyl)-, (1S-trans)- [CAS]]",scaled lipid accumulation score,[3],≤ 0
CN(C)CCCC1(c2ccc(F)cc2)OCc2cc(C#N)ccc21 (centres undefined) [Citalopram Hydrobromide],scaled lipid accumulation score,,≤ 0
CN(C)CCC[C@@]1(c2ccc(F)cc2)OCc2cc(C#N)ccc21 [Escitalopram Oxalate],scaled lipid accumulation score,[2],≤ 0
same,scaled lipid accumulation score,[3],0.644
CN(C)CCC[C@@]1(c2ccc(F)cc2)OCc2cc(C#N)ccc21,scaled lipid accumulation score,[3],0.614
CN(C)CCC[C@@]1(c2ccc(F)cc2)OCc2cc(C#N)ccc21 [Escitalopram],scaled lipid accumulation score,[4],0.197
CN(C)CCCC1(c2ccc(F)cc2)OCc2cc(C#N)ccc21 (centres undefined) [Citalopram hydrobromide],scaled lipid accumulation score,[3],0.259 and 0.597
CN(C)CCCC1(c2ccc(F)cc2)OCc2cc(C#N)ccc21 (centres undefined) [Citalopram],scaled lipid accumulation score,[4],0.446 and 0.566
same,scaled lipid accumulation score,[3],0.51
Br.CN(C)CCCC1(c2ccc(F)cc2)OCc2cc(C#N)ccc21 (centres undefined) [Citalopram hydrobromide],scaled lipid accumulation score,[3],0.952 (active)
"CCCCCCCCC#CCC#CCC#CCCCC(=O)O [5,8,11-Eicosatriynoic acid]",scaled lipid accumulation score,[1],≤ -0.021
"CCCCCCCCC#CCC#CCC#CCCCC(=O)O [5,8,11-Eicosatriynoic Acid]",scaled lipid accumulation score,[1],0.059
CCCCCCCCCCCCCCCC(=O)N[C@@H](COP(=O)(O)O)C(=O)O,scaled lipid accumulation score,[1],≤ -0.021
O=C(CCc1ccncc1)NNC(=O)N1Cc2ccccc2Oc2ccc(Cl)cc21,scaled lipid accumulation score,[3],0.105
CN(C)CC[C@@H](c1ccc(Cl)cc1)c1ccccn1,scaled lipid accumulation score,[3],0.377
CN(C)CCC(c1ccc(Cl)cc1)c1ccccn1 (centres undefined) [Chlorpheniramine maleate],scaled lipid accumulation score,,0.469
same,scaled lipid accumulation score,library stock concentration: 7.3 mM,0.251
CN(C)CCC(c1ccc(Cl)cc1)c1ccccn1 (centres undefined) [Chlorpheniramine Maleate],scaled lipid accumulation score,[2],0.106
same,scaled lipid accumulation score,[3],≤ 0
CN(C)CC[C@@H](c1ccc(Cl)cc1)c1ccccn1 [Chlorpheniramine (s) maleate],scaled lipid accumulation score,[5],0.181
same,scaled lipid accumulation score,[3],0.005
CN(C)CCC(c1ccc(Br)cc1)c1ccccn1 (centres undefined) [Brompheniramine hydrogen maleate],scaled lipid accumulation score,[2],0.182
same,scaled lipid accumulation score,[3],0.583
CN(C)CC[C@@H](c1ccc(Cl)cc1)c1ccccn1 [Dexchlorpheniramine maleate],scaled lipid accumulation score,[5],≤ 0
CN(C)CCC(c1ccc(Cl)cc1)c1ccccn1 (centres undefined) [Chlorpheniramine],scaled lipid accumulation score,[3],≤ 0
CN(C)CCC(c1ccc(Cl)cc1)c1ccccn1.O=C(O)/C=C\C(=O)O (centres undefined),scaled lipid accumulation score,[3],0.891 (active)
"CN(C)CCC(c1ccc(Br)cc1)c1ccccn1 (single isomer, unassigned; (+)) [(+)-Brompheniramine maleate]",scaled lipid accumulation score,[3],0.351
CN(C)CCC(c1ccc(Br)cc1)c1ccccn1.O=C(O)/C=C\C(=O)O (centres undefined),scaled lipid accumulation score,[3],0.9 (active)
CN(C)CCC(c1ccc(Br)cc1)c1ccccn1 (centres undefined) [Brompheniramine maleate],scaled lipid accumulation score,,0.343
same,scaled lipid accumulation score,[3],0.275
CCOc1nc2cccc(C(=O)OC(C)OC(=O)OC3CCCCC3)c2n1Cc1ccc(-c2ccccc2-c2nn[nH]n2)cc1 (centres undefined) [Candesartan cilextil],scaled lipid accumulation score,[3],≤ -0.027
CCOc1nc2cccc(C(=O)OC(C)OC(=O)OC3CCCCC3)c2n1Cc1ccc(-c2ccccc2-c2nn[nH]n2)cc1 (centres undefined) [Candesartan Cilexetil],scaled lipid accumulation score,[2],≤ 0
same,scaled lipid accumulation score,[3],≤ 0
"C/C=C/c1ccc(OC)cc1 [Anethole, trans-]",scaled lipid accumulation score,[6],≤ -0.006
C/C=C/c1ccc(OC)cc1 [Anethole],scaled lipid accumulation score,[3],0.104
same,scaled lipid accumulation score,[6],≤ 0
CCCCC/C=C\C\C=C/C=C/C=C/[C@@H](SC[C@H](N)C(=O)O)[C@@H](O)CCCC(=O)O [Leukotriene E4],scaled lipid accumulation score,library stock concentration: 100 uM,0.015
C[C@]1(c2nc3c(C(N)=O)cccc3[nH]2)CCCN1 [Veliparib (ABT-888)],scaled lipid accumulation score,[2],≤ 0
same,scaled lipid accumulation score,[3],≤ 0
C[C@]1(c2nc3c(C(N)=O)cccc3[nH]2)CCCN1 [Veliparib],scaled lipid accumulation score,library stock concentration: 80 uM,0.0075
same,scaled lipid accumulation score,library stock concentration: 400 uM,≤ -0.0045
same,scaled lipid accumulation score,library stock concentration: 2 mM,≤ -0.0045
same,scaled lipid accumulation score,[3],≤ -0.0045
CCCCCCCC/C=C\C/C=C\C/C=C\CCCC(=O)O [Mead acid (20:3 n-9)],scaled lipid accumulation score,[1],0.025
NC(=O)CCC/C=C\C[C@@H]1[C@@H](/C=C/[C@@H](O)CCc2ccccc2)[C@H](O)C[C@@H]1O [17-phenyl trinor Prostaglandin F2.alpha. amide],scaled lipid accumulation score,[1],≤ 0
